TNFa cytotox – cytotoxicity in TNFa-stimulated HUVEC, primary screen, cytotoxicity control for VCAM1 expression modulator project, imaging, Hoechst nuclei count; HUVEC TNFalpha-stimulated, Hoechst cell count; cell count reduction, % at 2 µM; 93,000 compounds, 0.17% hits; AID 848, 2007;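 active means cell count reduction exceeding the screen mean by over 5 SD, scaled to untreated wells per plate, cut at about 78% in these data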;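 further: cells counted after 24 h of TNF alpha exposure following the 1 h pretreatment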
cytoskel mod – modifiers of F-actin cytoskeleton organization, primary screen, imaging, HUVEC, phalloidin staining, high-content imaging. 91,000 compounds, 0.18% hits. AID 836, 2007. HUVEC TNFa F-actin phalloidin imaging. inhibition, % at 2 µM;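 active means inhibition above the batch mean plus 3 SD and confirmed as a hit by visual image inspection, cut at about 30% in these data, passing the limit was not always enough; inconclusive means above the inhibition threshold but rejected on visual inspection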
VCAM1 TNFa inh – inhibitors of TNFa-induced VCAM1 expression, primary screen, imaging, HUVEC, TNFa stimulus, immunofluorescence. HUVEC TNFa-induced VCAM-1 immunofluorescence, high-content imaging. inhibition, % at 2 µM. 95,000 compounds, 0.48% hits. AID 802, 2007;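 active means inhibition above the batch mean plus 3 SD, with images confirmed as a hit by eye, cut at about 37% in these data; inconclusive means inhibition above that limit but hit not confirmed in images; inactive means inhibition not above that limit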;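 further: 0% = TNF-stimulated DMSO wells and 100% = unstimulated control wells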
E-sel TNF inh – E-selectin induction blockers in HUVEC – imaging, immunofluorescence, high content, primary screen. HUVEC TNFa-induced E-selectin immunofluorescence. inhibition, % at 2 µM. 120,000 compounds, 0.71% hits;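 active means inhibition above the batch mean plus 3 SD, and confirmed as a hit on visual image review, cut at about 43% in these data; inconclusive means passes the inhibition cutoff but fails visual image review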;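 further: 0% = TNF-stimulated DMSO wells and 100% = unstimulated control wells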
* marks the source's active call; other numbers are inactive results; u = inconclusive; x = no result given. Sampled rows, rich in hits. Any-hit rate of the full collection: about 1%.

SMILES	TNFa cytotox	cytoskel mod	VCAM1 TNFa inh	E-sel TNF inh
Cc1ccc(N2CC(C(=O)Nc3ccc4c(c3)OCO4)CC2=O)cc1 (configuration not stated)	88.6*	23.3	7.5	16.7
CCOC(=O)c1cnc(-n2nc(C)cc2C)nc1N1CCOCC1	73.9	-27.2	92.5*	x
COc1ccc(N2CCN(C(=O)CSc3nnc4c(C)cc5cc(C)ccc5n34)CC2)cc1	-13.6	51.0*	-4.9	x
COc1cc2[nH]cc(C(=O)NCCc3ccccc3)c(=O)c2cc1OC	-3.4	-4.9	91.8*	18.2
COc1cc(C(=O)N2CCN(c3cc(Cl)ccc3Cl)CC2)cc(OC)c1OC	69.5	5.6	57.5*	x
CN1/C(=C\C(=O)c2cncc(Br)c2)C(C)(C)c2ccccc21	x	x	x	-3.9
Cc1nc([N+](=O)[O-])c(Br)n1CC(=O)c1ccc(Br)cc1	-17.7	-13.3	40.1*	24.2
CC1(C(=O)O)Oc2cccnc2NC1=O (configuration not stated)	x	x	x	-34.1
Cc1ccc(C(=O)NCCCn2ccnc2)cn1	-42.6	30.2*	-5.3	14.5
CCCOc1ccc([N+](=O)[O-])cc1C1NC(=S)NC(c2ccccc2)=C1C(=O)OCC (configuration not stated)	26.5	-17.4	24.6	70.4*
CCOCC(=O)Nc1c(C(=O)OCC)oc2ccccc12	-19.1	17.0	3.2	7.5
CCCOc1ccc(/C(O)=C2/C(=O)C(=O)N(CCCn3ccnc3)C2c2ccco2)cc1 (configuration not stated)	-11.5	-10.9	10.6	100.0*
COc1ccc(-c2nc(C#N)c(NCCCN(C)C)o2)cc1OC	-34.4	35.3	96.6*	16.6
CCCCc1c(O)c2ccccc2[nH]c1=O	-32.8	20.9	19.7	-3.8
COc1ccc(OCCCc2c(C)n[nH]c2C)cc1	3.9	-10.9	11.3	x
CCCCOc1ccc2ccccc2c1C=O	-19.8	8.8	7.3	52.0*
Nc1c(C(=O)NCc2ccc(Cl)cc2)sc2nc3c(c(C(F)(F)F)c12)CCC3	14.5	-34.8	-6.3	64.9*
O=C(Nc1ccc(Br)cc1)c1ccco1	9.3	0.2	-3.3	3.3
O=C(CCCn1c(=O)c2sccc2n(Cc2cc(=O)n3ccccc3n2)c1=O)NCc1ccco1	x	x	x	8.2
CCOc1cc(C(=O)Nc2ccc3c4c(cccc24)C(=O)N3CC)cc(OCC)c1OCC	6.1	-17.8	15.1	-19.2
O=C(Nc1ccc2c(c1)OCO2)C1CC(=O)N(c2ccc3c(c2)OCCO3)C1 (configuration not stated)	x	x	x	-20.2
Cc1cc(N)ccc1S(C)(=O)=O	6.3	5.7	10.7	-29.8
CNc1c([N+](=O)[O-])cnn1-c1ccc(Cl)cc1	-11.7	50.0*	6.8	-35.6
CCCCCCCC(=O)Nc1ccc(S(=O)(=O)Nc2nccs2)cc1	x	x	x	-5.9
C#CC(=O)N(c1cc(OC)ccc1OC)C(C(=O)NC1CCCC1)c1cccs1 (configuration not stated)	15.4	8.7	35.0	58.3*
SMILES	TNFa cytotox	cytoskel mod	VCAM1 TNFa inh	E-sel TNF inh
Cc1[nH]c2ccccc2c1/C=C/c1cc[n+](C)cc1	-1.0	-1.5	-5.6	0.9
O=S(=O)(c1ccc(Oc2ccc(S(=O)(=O)N3CCOCC3)cc2)cc1)N1CCOCC1	x	x	x	-0.7
C=CCn1c(N2CCCC2)nc2c1c(=O)[nH]c(=O)n2C	22.0	6.7	41.1*	21.8
CCOC(=O)c1cnc(-n2nc(C)cc2C)nc1NCCO	-3.8	-10.4	4.7	2.0
Cc1ccc(S(=O)(=O)Cn2nnnc2C(C(C)C)N2CCN(c3nc4ccccc4s3)CC2)cc1 (configuration not stated)	40.0	22.4	50.5*	-0.2
COc1ccc(S(=O)(=O)N(CC(N)=O)C2CCCCC2)cc1Cl	-12.8	4.9	-3.4	45.0*
CCOC(=O)CSc1nnc(CNC(=O)c2cc(OCC)c(OCC)c(OCC)c2)n1C	-21.7	-8.9	6.9	-0.2
O=C(Nc1cc(S(=O)(=O)N2CCOCC2)ccc1N1CCOCC1)c1cnccn1	x	x	x	5.3
O=C(Cn1cccc1C(=O)c1ccccc1)NCCN1CCOCC1	43.8	u	82.0*	-1.0
COc1cccc(/C=N/Nc2nc(Nc3ccccc3)nc(-n3nc(C)cc3C)n2)c1O	33.6	2.3	86.7*	22.5
CCC(=O)N1CCc2cc(Br)cc(S(=O)(=O)NCc3ccco3)c21	x	x	x	78.9*
OCC12COC(c3ccccc3)N1C(c1ccccc1)OC2 (configuration not stated)	-12.3	-15.0	-15.4	-1.9
CCCc1cc(=O)[nH]c(SCC(=O)Nc2ccc(Br)cc2Br)n1	x	x	x	-11.3
C=CCNC(=O)c1c(Cl)cccc1Cl	x	46.7*	-31.5	-17.5
Cc1ccc2nc3cc([N+](=O)[O-])cc([N+](=O)[O-])c3cc2c1	x	x	x	99.3*
Cc1noc(C)c1S(=O)(=O)N1CCN(C(c2ccccc2)c2ccc(Cl)cc2)CC1 (configuration not stated)	86.2*	27.3	-15.6	x
COc1cccc(=O)c2c(C)n(-c3cc(C)cc(C)c3)c(C)c12	-26.8	-9.0	-18.7	67.4*
Cc1cccc(OCCCC(=O)O)c1	10.3	-14.9	8.6	65.3*
C=CCc1cccc(/C=N/NC(=O)CCCNc2ccc(C)cc2)c1O	x	x	x	68.7*
CCOc1cc(C(=O)NCc2nnc(SCC(=O)OC)n2C)cc(OCC)c1OCC	x	x	x	71.1*
C=CCn1c(N2CCCCCC2)nc2c1c(=O)n(C)c(=O)n2C	8.7	8.8	-3.5	-2.0
COC(=O)N/N=C/c1ccc(-c2cc(Cl)ccc2Cl)o1	x	x	x	-4.9
O=C(CN(c1ccccn1)S(=O)(=O)c1ccc(F)cc1)Nc1ccccc1	x	x	x	9.9
CN(C)c1ccc(-c2nc3ccccn3c2/N=C/c2ccc(Br)cc2)cc1	x	x	x	-2.8
Cc1ccc(NC(=O)C2CCCN(S(=O)(=O)c3cnc[nH]3)C2)cc1F (configuration not stated)	-7.0	-2.3	3.1	x
CCOC(=O)Cc1csc(NC(=O)COc2ccc(OC)cc2)n1	5.0	10.0	-9.2	90.7*
O=S(=O)(N1CCCCC1)n1nnc2ccccc21	x	x	x	8.0
COC(=O)c1cc(OC)c(OC)c(OC)c1N	x	x	x	-46.7
CC(=O)c1ccc(NC(=O)Oc2ccccc2)cc1	8.5	-11.1	14.7	x
